Bioassay records as filed in PubChem BioAssay.
HCMV antiviral: blocks human cytomegalovirus replication; hit rate 4.5% among 410,000; activity change, negative = inhibition, % at 57.5 µM; HFF cells, HCMV-luciferase reporter, 72 h; stronger effect = lower value; in the data active means activity change below about -60%; inconclusive means no clear call, values can overlap the other calls; inactive means above about -39%
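Screen run at 2 compound doses on HFFs infected with reporter HCMV, MOI 1 PFU/cell. Luciferase activity from cell lysates at 72 h post infection gave inhibition relative to buffer-only and Salinomycin wells.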
Lassa entry inh: Lassa virus entry inhibition | Potency, µM (doses to about 37.9 µM), without a hit: at the top dose activity change, negative = inhibition, usual class: inhibitors | hit rate 1.2% among 300,000 | Lassa virus pseudotype entry inhibition, cell reporter; calls by dose curve; tested in HEK293 cells; further: potency means the concentration at half of the fitted maximal effect; nearly all actives have a fitted effect of over 50% in size
FMDV inh: foot and mouth disease virus antiviral activity | FMDV antiviral cell-based qHTS | Potency, µM (highest dose often 57.9 µM), without a hit: top-dose activity change, negative = inhibition, most hits filed as inhibitors | hit rate 1.2% among 410,000; calls by dose curve; tested in HEK293T cells; further: read-out not given here; potency means the concentration at half of the fitted maximal effect; nearly all actives have a fitted effect of over 45% in size
MARV entry inh: inhibitors of Marburg virus binding or cell entry; hit rate 1.8% among 300,000; Marburg virus pseudotyped entry inhibition, cell reporter; Potency, µM (highest dose often 37.8 µM), without a hit: at the top dose activity change, negative = inhibition, actives largely listed as inhibitors; AID 540276; calls by dose curve; tested in HEK293 cells; further: potency means the concentration at half of the fitted maximal effect
Numbers without * were called inactive; u = inconclusive; x = no result given; [ ] = dose if it differs, or a comment. A selection: hits, their analogues and other compounds. The true share with any hit is near 6.2%. On the % scale 0 is the no-effect control and ±100 the full control effect.

SMILES	HCMV antiviral	Lassa entry inh	FMDV inh	MARV entry inh
O=C(Nc1ccc(-c2nc3ccccc3o2)cc1)c1cc(-n2cnnc2)ccc1Cl	-96.6*	u	-28.2%	u
Cc1nn2cc(-c3ccccc3)nc2s1	57.2	u	x	u
CCN(CC)S(=O)(=O)c1ccc2c(c1)N(CC(=O)Nc1c(C)cc(C)cc1C)C(=O)CS2	-12.5	x	5.4%	u
CCN1CCN(c2ccc(NS(=O)(=O)c3c(C)nc4sccn4c3=O)cc2Cl)CC1	-68.0*	-25.2%[46.1 µM]	-9.5%	u
COc1cc(C(=O)Nc2nc(-c3cccs3)cs2)cc(OC)c1OC	41.4	10.3µM*	x	18.3µM*
CC(C)C[C@H]1CNC(=S)N1C[C@H]1CCCN1C[C@H](CC(C)C)N1C[C@H](Cc2ccc(O)cc2)N(CCc2ccccc2)C1=S	-94.9*	x	u	x
CC(C)CCC(CCNCc1ccccn1)c1ccc2c(c1)OCO2 (configuration not stated)	26.8	x	-11.4%	x
Cn1nc(C(F)(F)F)c2cc(C(=O)Nc3ccc(C(F)(F)F)cc3)sc21	-106.3*	u	u	u
Cc1ccc(NC(=O)c2cc(CC(C)C)nc3ccccc23)cc1	-69.8*	-18.9%[46.1 µM]	-5.5%	u
COc1ccccc1CNc1nc(-c2ccc(N(C)C)cc2)nc2ccccc12	x	x	18.1%	x
CC1=C(C(=O)N2CCCCCC2)CC(CC(=O)NCCN2CCOCC2)C(=O)N1Cc1ccc(F)cc1 (configuration not stated)	-18.3	x	-29.6%	x
O=S1(=O)CC2SC(=S)N(c3ccccc3)C2C1 (configuration not stated)	4.4	x	1.9%	x
CC(C)=CCC/C(C)=C/CNC(=O)CC1C[C@H](C(=O)N2CCOCC2)[C@@]2(C)c3[nH]c4ccccc4c3CCN2C1=O (some centres not stated)	1.0	x	u	x
CCC(=O)c1ccc(OCC(=O)Nc2nc(-c3cccnc3)cs2)cc1	1.5	u	0.0%	1.8%
CCCN1C2CCCC1CC(NC(=O)c1cccc([N+](=O)[O-])c1)C2 (configuration not stated)	-14.7	u	-2.7%	-6.9%
CC[C@@]1(C(=O)OC)N[C@H](CN(C)C(C)=O)[C@@H]2C(=O)N(Cc3ccccc3)C(=O)[C@@H]21	-21.1	x	-12.3%	x
Cc1ccc(N(C(=O)c2nsc(Cl)c2Cl)C(C(=O)NC2CCCC2)c2ccc(O)cc2)cc1C (configuration not stated)	u	1.58µM*	-15.4%	u
CCC/C=C1/CCCOC(C(=O)NCc2ccc(S(C)(=O)=O)cc2)(C(F)(F)F)C1 (configuration not stated)	15.9	x	-17.4%	x
O=C(CN1CCCC1)Nc1ccc(NC(=O)Nc2ccccc2Cl)cc1	52.6	27.8%	49.0%	23.3%
CN1C(=O)C2=NC(C3CCCC3)=NC2N(C)C1=O (configuration not stated)	x	x	x	68.1%
CCOc1ccccc1NC(=O)c1ccc(OCC)c([N+](=O)[O-])c1	-65.0*	14.4%	-21.6%	15.4%
O=C(N/N=C/c1ccncc1)c1ccccc1	u	22.0%	5.3%	5.6%
COc1ccc(N2CCN(C(=O)c3ccc4c(c3)[nH]c(=S)n3c5ccccc5nc43)CC2)cc1	-2.0	x	x	x
O=C(CCCN1C(=O)/C(=C\c2ccccc2)SC1=S)N1CCOCC1	-98.5*	-14.5%	-21.7%	u
Cc1ccc(C)c(-n2nnnc2Sc2nc([N+](=O)[O-])nn2C)c1	-70.3*	-0.3%	1.9%	u
SMILES	HCMV antiviral	Lassa entry inh	FMDV inh	MARV entry inh
C=CCn1c(SCC(=O)N2CC(=O)Nc3ccccc32)nc2scc(-c3cccs3)c2c1=O	-10.0	14.6µM*	u	u
CCOc1ccc(S(=O)(=O)N2CCN(C(=O)c3ccccc3Cc3ccccc3)CC2)cc1	2.3	x	-15.6%	x
CC1=NN(c2ccc(C)c(C)c2)C(=O)/C1=C\C=C\c1ccc([N+](=O)[O-])o1	-88.2*	7.08µM*	12.6µM*	3.55µM*
COc1ccccc1CN1CCN(Cc2ccc(Cl)cc2)CC1	u	0.7%[46.1 µM]	-26.1%	11.2µM*
COc1ccc(C2=Nn3c(nnc3-c3ccccc3Cl)SC2)cc1OC1CCOC1 (configuration not stated)	19.9	x	33.1%	x
COc1ccc(S(=O)(=O)N2CCCCC2)cc1NC(=O)Cc1sc(C)nc1-c1ccc(F)cc1	-65.2*	u	-16.0%	u
COc1ccc(C2C(C(=O)N3CCCCC3)CCC(=O)N2c2cc(OC)c(OC)c(OC)c2)cc1 (configuration not stated)	x	7.3µM*	-18.3%	10.5%
Cc1c(C)c2ccc(OCC(=O)Nc3ccccn3)c(C)c2oc1=O	-84.5*	x	-10.3%	x
CNC(=O)C1CCN(S(=O)(=O)c2c(C)noc2/C=C/N(C)C)CC1	29.3	x	7.1%	x
CN1CCN(S(=O)(=O)c2ccc(NC(=O)C(C)(C)C)cc2)CC1	-107.8*	11.7%	8.4%	26.0%
CC1(C)CC(=O)c2c(O)cc(O)cc2O1	-21.8	u	-5.5%	-10.1%
